Data reported in PubChem BioAssay (NCATS).
Values joined by “and” are separate entries in the source; they are usually repeats but may differ in a detail not shown here. Equal entries are not always repeated. Inconclusive results are not listed. Where a call stands in place of a potency, no number is given. A structure can be active in one record and inactive in another. Active and inactive are the calls of the source. Unless noted, calls come from the whole dose curve; as a rule, active = well fitted curve in the direction sought with a large enough effect; inconclusive = small, poorly fitted or top-dose-only effect, or another doubt; inactive = no such curve, though single readings can be large; an effect the other way counts as inactive or inconclusive.

Columns and labels:
[1] = target: Guanine nucleotide-binding protein G(i) subunit alpha-1 (Homo sapiens) (UniProt P63096); experiment: qHTS Assay for Inhibitors of RGS12 GoLoco Motif Activity (Green Fluorophore) (AID 879);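 note: negative values mean loss of peptide binding seen as reduced polarization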
Method in brief: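 A drop in FITC polarization marked displacement of the FITC-tagged RGS12 GoLoco peptide (10 nM) from Gαi1 (50 nM). Compounds were incubated 10 min at room temperature in Tris pH 7.5 buffer containing 150 mM NaCl, 0.1 mM GDP and 0.05% NP40; unlabeled peptide titration served as control.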

[2] = target: Cytochrome P450 2C9 (Homo sapiens) (UniProt P11712); experiment: qHTS Assay for Inhibitors and Substrates of Cytochrome P450 2C9 (AID 883); note: nearly all actives have a fitted effect of over 60% in size; note: potency is the fitted concentration of half-maximal effect
Method in brief: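 Human CYP2C9 (10nM) with Luciferin-H at 100uM (its KM) in 25mM KPO4; compound preincubated 10 min at 37C, then NADPH regeneration for 60 min at 37C. Luciferin read by luminescence after detection reagent; normalized to 57uM sulphaphenazole as full inhibition.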

[3] = target: Cytochrome P450 3A4 (Homo sapiens) (UniProt P08684); experiment: qHTS Assay for Activators of Cytochrome P450 3A4 (AID 885); note: nearly all actives have a fitted effect of over 65% in size; note: potency is the fitted concentration of half-maximal effect
Method in brief: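 Using 20nM recombinant human CYP3A4 in potassium phosphate (200mM), substrate Luciferin-PPXE at 25uM, luminescent luciferin detection followed a 60-min RT NADPH reaction; data scaled to 57 uM ketoconazole.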

[4] = target: Cytochrome P450 2C19 (Homo sapiens) (UniProt P33261); experiment: qHTS Assay for Inhibitors and Substrates of Cytochrome P450 2C19 (AID 899); note: nearly all actives have a fitted effect of over 60% in size; note: potency is the fitted concentration of half-maximal effect
Method in brief: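 5 nM human CYP2C19 with 10uM Luciferin-H EGE (at KM) in 50mM KPO4, compound preincubated 10 min at 37C, then NADPH regeneration for 60 min at 37C. Luciferin read by luminescence after detection reagent; normalized to 57uM ketoconazole as full inhibition.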

[5] = Confirmation and Secondary Assay for Modulators of Hemoglobin Beta Chain Splicing at IVS2 654 locus (AID 910);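 note: HeLa cells stably carrying EGFP split by mutant beta-globin IVS2-654 intron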
Method in brief: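 HeLa cells stably expressing EGFP interrupted by β-globin IVS2-654 intron, seeded overnight in Opti-MEM/2% FCS, then treated 2 days at 37 °C. Restored splicing read as total peak GFP intensity per well by laser scanning cytometry (488 nm excitation, 500–520 nm emission); 500 nM antisense PNA as control.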

[6] = qHTS Assay for Identification of Small Molecule Agonists for Thrombopoietin (TPO) Signaling Pathway (AID 917); note: potency is the fitted concentration of half-maximal effect
Method in brief: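 Quantitative HTS for pathway activators: compounds were pin-transferred onto IL-3-starved Ba/F3 cells expressing human TPO receptor, TPO was added at its EC50 (26 pM final), and after 24 hrs at 37 C reporter luciferase was measured.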

[7] = Confirmation and Secondary Assay for Modulators of Hemoglobin Beta Chain Splicing at IVS2 705 locus (AID 930);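 note: HeLa cells stably expressing the EGFP-705 splicing reporter; GFP fluorescence per well restored by corrected splicing of the IVS2-705 intron in EGFP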
Method in brief: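 Fluorescence gain (488 nm laser, 500-520 nm PMT) reflects restored correct splicing of a mutant IVS2-705 intron inside EGFP in stably transfected HeLa cells after 2-day compound treatment.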

[8] = target: Pyruvate kinase (Leishmania mexicana) (UniProt Q27686); experiment: qHTS Validation Assay for Inhibitors of Leishmania Mexicana Pyruvate Kinase (AID 945); note: potency is the fitted concentration of half-maximal effect
Method in brief: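 Compounds are tested as eight-point concentration series. Reactions contain 0.2 nM LmPYK E451W, 0.5 mM PEP, 0.1 mM ADP, 7 mM MgCl2 and 50 mM KCl at pH 7.2, run 1 h at room temperature, then read by PKLight luminescence.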

[9] = Cellular Toxicity (caspase-3) H-4-II-E (AID 663);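 note: cells exposed to compound for 16 hr before readout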
Method in brief: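 H-4-II-E rat hepatoma, 1500 cells/well, 5 hr settle at 37 °C; compound 16 hr, 37 °C, complete medium; Caspase-Glo 3/7, 20 min RT; luminescence. DMSO = 0%, 100 uM tamoxifen = 100%; Hill-equation AC50.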

[10] = Cellular Toxicity (caspase-3) Hek293 (AID 664); conditions: HEK293 caspase-3 activation; caspase-3 activation: at 92.2 µM (top of the series), DMSO = 0%, 100 µM tamoxifen = 100%;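 note: cells exposed to compound for 16 h at 37 °C before readout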
Method in brief: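 Apoptosis readout: Caspase-Glo 3/7 signal in human HEK293 cells following 16-hour compound incubation. Responses scaled between DMSO baseline and 100 uM tamoxifen.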

[11] = Cellular Toxicity (caspase-3) N2a (AID 665);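 note: compound exposure lasted 16 h at 37 °C before readout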
Method in brief: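 Concentration-response qHTS: compound-induced caspase-3/7 luminescence in N2a cells (16 h, 37 °C), relative to DMSO and 10 uM staurosporine controls; AC50 obtained using the standard Hill equation.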

[12] = Cellular Toxicity (caspase-3) NIH 3T3 (AID 666);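 note: caspase signal read after 16 h compound exposure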
Method in brief: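 Activity: caspase-3/7 induction, NIH 3T3 cells, 16 hr treatment at 37°C, luminescent Caspase-Glo detection; AC50 via Hill equation.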

[13] = Cellular Toxicity (caspase-3) Renal Proximal Tubule (AID 667);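 note: cells exposed to compound for 16 hours at 37 °C before detection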
Method in brief: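 In qHTS format, rat primary proximal tubule cells seeded at 1000 per well are exposed to compounds for 16 hours at 37 °C. An increase in Caspase-Glo 3/7 luminescence indicates caspase activation.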

[14] = target: Cytochrome P450 3A4 (Homo sapiens) (UniProt P08684); experiment: qHTS Assay for Inhibitors and Substrates of Cytochrome P450 3A4 (AID 884); note: nearly all actives have a fitted effect of over 50% in size
Method in brief: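 Luminescent readout of luciferin produced by CYP3A4 (20 nM) dealkylation of Luciferin-PPXE, 25 uM (its KM). NADPH-driven reaction ran 60 min at RT after 10 min compound preincubation; data scaled to 57 uM ketoconazole as 100% inhibition.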

[15] = qHTS Assay for Identification of Small Molecule Agonists for Hypoxia Response Element Signaling Pathway (AID 914; active = well fitted activation curve with a large enough effect in the signal ratio, with a control signal flat, not every such curve was filed as active; the % refers to the signal ratio); conditions: ME-180 HRE-bla reporter, beta-lactamase ratio, CoCl2, 17 h; stronger effect = higher value
Method in brief: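 A beta-lactamase reporter under hypoxia response element control in ME-180 cells served as the system. Compound titrations plus EC50 CoCl2 ran 17 h at 37 degrees Celsius; AC50 values were fitted from %Activity.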

[16] = Cell Viability - LYMP2-001 (AID 921);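 note: cells exposed to compound for 24 h at 37 °C; nearly all actives have a fitted effect of over 70% in size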
Method in brief: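 qHTS, 1536-well; lymphoblastoid cells, 24 hr compound, 37 C; ATP by CellTiter-Glo, 30 min RT; luminescence; Hill-fit AC50.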

[17] = target: Muscarinic acetylcholine receptor M1 (Rattus norvegicus) (UniProt P08482); experiment: qHTS Assay for Antagonists of Acetylcholine Muscarinic M1 Receptor: Measurement of IP-One Response (AID 944); note: nearly all actives have a fitted effect of over 75% in size
Method in brief: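 Antagonism was measured as loss of carbachol-driven (EC80) IP1 accumulation in CHO cells carrying rat M1, using a homogeneous IP-One TR-FRET kit read at 620 and 665 nm.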

[18] = qHTS Assay for Identification of Small Molecule Antagonists for NFkB Signaling Pathway (AID 895; active = well fitted inhibition curve with a large enough effect in the signal ratio, with a control signal flat, not every such curve was filed as active; the % refers to the signal ratio)
Method in brief: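 ME-180 NFkB-bla cells (beta-lactamase under NFkB response element), plated overnight, treated with compound then 10 pM TNF alpha (about EC50) for 5 hrs at 37 C. LiveBLAzer FRET read at 460/530 nm emission, 405 nm excitation.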

[19] = qHTS Assay for Identification of Small Molecule Antagonists for Thrombopoietin (TPO) Signaling Pathway (AID 918); conditions: TPO-dependent cell signaling reporter, antagonist mode; note: potency is the fitted concentration of half-maximal effect; nearly all actives have a fitted effect of over 60% in size
Method in brief: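 Antagonist mode at EC50 TPO (26 pM) in IL-3-free medium; murine Ba/F3 cells with human TPO receptor and GPIIb-promoter luciferase, 24 hrs at 37 C before luminescent detection.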

[20] = target: Muscarinic acetylcholine receptor M1 (Rattus norvegicus) (UniProt P08482); experiment: qHTS Assay for Antagonists of Acetylcholine Muscarinic M1 Receptor: Kinetic Measurement of Intracellular Calcium Response (AID 943); note: nearly all actives have a fitted effect of over 75% in size; note: potency is the fitted concentration of half-maximal effect
Method in brief: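 Quantitative HTS in CHO-M1 (rat receptor) cells: 10 min compound exposure ahead of 100 nM carbachol, Fluo-4 fluorescence followed 4 min, value expressed as peak-to-basal ratio.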

Chain of Cytochrome P450 3A4 (Homo sapiens) (P08684 whole entry, looked up): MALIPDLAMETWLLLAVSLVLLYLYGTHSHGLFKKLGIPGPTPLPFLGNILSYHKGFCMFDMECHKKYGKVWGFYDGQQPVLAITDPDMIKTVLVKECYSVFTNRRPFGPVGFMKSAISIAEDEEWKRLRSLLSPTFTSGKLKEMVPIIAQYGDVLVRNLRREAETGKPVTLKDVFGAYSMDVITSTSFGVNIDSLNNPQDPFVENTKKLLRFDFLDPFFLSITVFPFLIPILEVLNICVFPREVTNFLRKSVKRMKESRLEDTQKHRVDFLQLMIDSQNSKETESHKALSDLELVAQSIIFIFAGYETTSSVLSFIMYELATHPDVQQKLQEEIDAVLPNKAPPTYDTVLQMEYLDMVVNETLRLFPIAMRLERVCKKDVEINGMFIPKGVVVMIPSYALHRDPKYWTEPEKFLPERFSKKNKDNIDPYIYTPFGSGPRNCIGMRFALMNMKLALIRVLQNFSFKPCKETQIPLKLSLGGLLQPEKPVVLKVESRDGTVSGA
Chain of Cytochrome P450 2C19 (Homo sapiens) (P33261 whole entry, looked up): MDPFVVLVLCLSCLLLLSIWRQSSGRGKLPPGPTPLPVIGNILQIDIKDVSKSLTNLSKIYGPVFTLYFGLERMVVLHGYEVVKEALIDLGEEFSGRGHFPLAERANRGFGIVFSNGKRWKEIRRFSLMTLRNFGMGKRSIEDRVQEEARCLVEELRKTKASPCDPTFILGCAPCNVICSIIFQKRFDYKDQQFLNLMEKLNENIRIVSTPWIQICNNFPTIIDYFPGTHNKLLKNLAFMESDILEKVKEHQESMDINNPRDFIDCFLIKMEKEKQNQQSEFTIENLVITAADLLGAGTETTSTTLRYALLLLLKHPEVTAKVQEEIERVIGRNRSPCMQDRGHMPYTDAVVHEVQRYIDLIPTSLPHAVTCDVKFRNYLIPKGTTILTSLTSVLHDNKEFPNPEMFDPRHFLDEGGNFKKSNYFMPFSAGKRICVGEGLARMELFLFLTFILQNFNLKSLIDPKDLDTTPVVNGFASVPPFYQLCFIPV
Chain of Muscarinic acetylcholine receptor M1 (Rattus norvegicus) (P08482 whole entry, looked up): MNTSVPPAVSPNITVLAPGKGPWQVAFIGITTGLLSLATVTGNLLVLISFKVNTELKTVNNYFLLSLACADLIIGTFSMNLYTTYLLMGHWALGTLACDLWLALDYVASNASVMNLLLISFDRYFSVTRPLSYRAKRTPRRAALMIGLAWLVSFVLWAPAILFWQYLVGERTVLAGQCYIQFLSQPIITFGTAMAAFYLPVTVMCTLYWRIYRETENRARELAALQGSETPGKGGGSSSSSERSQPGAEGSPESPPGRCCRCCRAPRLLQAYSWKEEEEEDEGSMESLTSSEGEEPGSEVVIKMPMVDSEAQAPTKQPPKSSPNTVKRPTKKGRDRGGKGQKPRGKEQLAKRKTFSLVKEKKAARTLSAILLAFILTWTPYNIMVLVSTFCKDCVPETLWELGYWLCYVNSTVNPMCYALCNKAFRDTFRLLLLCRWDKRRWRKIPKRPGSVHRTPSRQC
Chain of Cytochrome P450 2C9 (Homo sapiens) (P11712 whole entry, looked up): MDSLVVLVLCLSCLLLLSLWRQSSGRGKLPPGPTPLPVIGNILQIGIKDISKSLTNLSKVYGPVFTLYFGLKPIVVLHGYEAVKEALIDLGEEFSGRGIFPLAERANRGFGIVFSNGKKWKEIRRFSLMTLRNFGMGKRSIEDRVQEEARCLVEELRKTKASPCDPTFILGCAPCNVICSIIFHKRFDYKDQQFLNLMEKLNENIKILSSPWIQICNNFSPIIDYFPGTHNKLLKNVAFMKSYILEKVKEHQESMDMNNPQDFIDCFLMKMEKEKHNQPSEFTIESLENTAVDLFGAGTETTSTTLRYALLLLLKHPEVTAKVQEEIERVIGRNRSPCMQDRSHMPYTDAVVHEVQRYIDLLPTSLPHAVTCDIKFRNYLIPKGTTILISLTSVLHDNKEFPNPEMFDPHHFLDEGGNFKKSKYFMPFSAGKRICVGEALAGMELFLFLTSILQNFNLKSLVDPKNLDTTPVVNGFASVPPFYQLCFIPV
Chain of Guanine nucleotide-binding protein G(i) subunit alpha-1 (Homo sapiens) (P63096 whole entry, looked up): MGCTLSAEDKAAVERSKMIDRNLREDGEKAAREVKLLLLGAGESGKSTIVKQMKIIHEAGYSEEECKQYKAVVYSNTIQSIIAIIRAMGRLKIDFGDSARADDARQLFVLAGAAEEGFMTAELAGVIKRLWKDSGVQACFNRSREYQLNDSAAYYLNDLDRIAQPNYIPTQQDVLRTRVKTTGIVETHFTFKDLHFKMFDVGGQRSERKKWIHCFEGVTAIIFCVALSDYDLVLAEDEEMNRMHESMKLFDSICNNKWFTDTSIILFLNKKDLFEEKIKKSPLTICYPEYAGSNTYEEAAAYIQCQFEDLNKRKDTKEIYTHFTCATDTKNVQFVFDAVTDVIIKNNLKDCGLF
Chain of Pyruvate kinase (Leishmania mexicana) (Q27686 2-499 E452W): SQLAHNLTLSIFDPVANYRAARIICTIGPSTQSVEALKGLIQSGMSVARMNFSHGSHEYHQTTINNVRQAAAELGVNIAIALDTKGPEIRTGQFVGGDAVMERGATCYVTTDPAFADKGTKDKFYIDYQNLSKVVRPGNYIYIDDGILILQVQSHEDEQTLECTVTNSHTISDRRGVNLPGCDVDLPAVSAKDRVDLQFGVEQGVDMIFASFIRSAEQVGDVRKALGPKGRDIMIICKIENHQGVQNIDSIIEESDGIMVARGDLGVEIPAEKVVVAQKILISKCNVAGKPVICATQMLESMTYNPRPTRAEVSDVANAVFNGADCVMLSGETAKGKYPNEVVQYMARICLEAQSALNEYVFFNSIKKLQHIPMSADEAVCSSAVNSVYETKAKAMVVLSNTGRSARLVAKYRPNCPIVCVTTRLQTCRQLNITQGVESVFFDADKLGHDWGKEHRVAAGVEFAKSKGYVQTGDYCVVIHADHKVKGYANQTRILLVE

## CN1C(C(=O)Nc2ccccn2)=C(O)c2ccccc2S1(=O)=O
[1]
  Potency: inactive
[2]
  Potency: 3.98 µM (active)
[3]
  Potency: inactive
[4]
  Potency: inactive and 6.31 µM (active)
[5]
  Potency: inactive
[6]
  Potency: inactive
[7]
  outcome: inactive
[8]
  Potency: inactive

## Cn1c(=O)c2c(ncn2C)n(C)c1=O
[9]
  outcome: inactive
[10]
  Potency: inactive
[11]
  outcome: inactive
[12]
  outcome: inactive
[13]
  outcome: inactive
[1]
  Potency: inactive
[2]
  Potency: inactive
[14]
  outcome: inactive
[4]
  Potency: inactive
[15]
  activation: -1.38% (inactive)
[6]
  Potency: inactive
[16]
  outcome: inactive
[7]
  outcome: inactive
[17]
  Potency: inactive

## Cn1c(=O)c2[nH]cnc2n(C)c1=O
[9]
  outcome: inactive
[10]
  Potency: inactive
[11]
  outcome: inactive
[12]
  outcome: inactive
[13]
  outcome: inactive
[1]
  Potency: inactive
[14]
  outcome: inactive
[18]
  Potency: inactive
[6]
  Potency: inactive
[16]
  outcome: inactive
[7]
  outcome: inactive

## CS(=O)(=O)Nc1ccc([N+](=O)[O-])cc1Oc1ccccc1
[1]
  Potency: inactive
[2]
  Potency: 10 µM (active) and 3.16 µM (active)
[3]
  Potency: inactive
[18]
  Potency: inactive
[4]
  Potency: inactive
[5]
  Potency: inactive
[6]
  Potency: inactive
[7]
  outcome: inactive

## Clc1ccc2c(c1)C(N1CCNCC1)=Nc1ccccc1O2
[1]
  Potency: inactive
[2]
  Potency: inactive
[3]
  Potency: inactive
[4]
  Potency: inactive
[19]
  Potency: 10 µM (active)
[7]
  outcome: inactive
[8]
  Potency: inactive

## Cc1ccc(-c2cc(C(F)(F)F)nn2-c2ccc(S(N)(=O)=O)cc2)cc1
[10]
  Potency: inactive
[11]
  outcome: inactive
[12]
  outcome: inactive
[13]
  outcome: inactive
[16]
  outcome: inactive
[7]
  outcome: inactive

## COc1ccc(CCN(C)CCCC(C#N)(c2ccc(OC)c(OC)c2)C(C)C)cc1OC (centres undefined)
[9]
  outcome: inactive
[10]
  Potency: inactive
[11]
  outcome: inactive
[12]
  outcome: inactive
[13]
  outcome: inactive

## COc1ccc2[nH]cc(CCNC(C)=O)c2c1
[9]
  outcome: inactive
[10]
  Potency: inactive
[11]
  outcome: inactive
[12]
  outcome: inactive
[13]
  outcome: inactive
[1]
  Potency: inactive
[18]
  Potency: inactive
[5]
  Potency: inactive
[6]
  Potency: inactive
[16]
  outcome: inactive
[7]
  outcome: inactive
[17]
  Potency: inactive
[8]
  Potency: inactive

## NS(=O)(=O)c1cc2c(cc1Cl)NCNS2(=O)=O
[9]
  outcome: inactive
[10]
  Potency: inactive
[11]
  outcome: inactive
[12]
  outcome: inactive
[13]
  outcome: inactive
[1]
  Potency: inactive
[6]
  Potency: inactive
[16]
  outcome: inactive
[7]
  outcome: inactive
[8]
  Potency: inactive

## CCC1(c2ccccc2)C(=O)NCNC1=O
[9]
  outcome: inactive
[10]
  Potency: inactive
[11]
  outcome: inactive
[12]
  outcome: inactive
[13]
  outcome: inactive
[1]
  Potency: inactive
[2]
  Potency: inactive
[14]
  outcome: inactive
[18]
  Potency: inactive
[4]
  Potency: inactive
[6]
  Potency: inactive
[16]
  outcome: inactive
[7]
  outcome: inactive

## Cc1cn([C@H]2C[C@H](N=[N+]=[N-])[C@@H](CO)O2)c(=O)[nH]c1=O
[9]
  outcome: inactive
[10]
  Potency: inactive
[11]
  outcome: inactive
[12]
  outcome: inactive
[13]
  outcome: inactive
[16]
  outcome: inactive

## O=c1c(-c2ccc(O)cc2)coc2cc(O)cc(O)c12
[9]
  outcome: inactive
[10]
  Potency: inactive
[11]
  outcome: inactive
[12]
  outcome: inactive
[13]
  outcome: inactive
[1]
  Potency: inactive
[2]
  Potency: inactive
[3]
  Potency: inactive
[4]
  Potency: inactive and 20 µM (active)
[5]
  Potency: inactive
[6]
  Potency: 1.58 µM (active)
[16]
  outcome: inactive
[7]
  outcome: inactive
[8]
  Potency: 12.6 µM (active)

## COc1ccc2c(c1)c(CC(=O)O)c(C)n2C(=O)c1ccc(Cl)cc1
[9]
  outcome: inactive
[10]
  Potency: inactive
[11]
  outcome: inactive
[12]
  outcome: inactive
[13]
  outcome: inactive
[1]
  Potency: inactive
[14]
  outcome: inactive
[4]
  Potency: inactive
[5]
  Potency: inactive
[6]
  Potency: inactive
[7]
  outcome: inactive

## CN(C)CCCN1c2ccccc2CCc2ccc(Cl)cc21
[1]
  Potency: inactive
[2]
  Potency: inactive
[3]
  Potency: inactive
[18]
  Potency: inactive
[4]
  Potency: inactive
[7]
  outcome: inactive
[8]
  Potency: inactive

## O=C1N(c2ccccc2)c2ccccc2C1(Cc1ccncc1)Cc1ccncc1
[2]
  Potency: 3.98 µM (active) and 7.94 µM (active)

## O=C1c2c(O)ccc(O)c2C(=O)c2c(NCCNCCO)ccc(NCCNCCO)c21
[19]
  Potency: 0.0251 µM (active)

## Fc1ccc([C@@H]2CCNC[C@H]2COc2ccc3c(c2)OCO3)cc1
[19]
  Potency: 12.6 µM (active)

## COc1cc2nc(N3CCN(C(=O)c4ccco4)CC3)nc(N)c2cc1OC
[2]
  Potency: inactive
[3]
  Potency: 12.6 µM (active)

## CCOC(=O)c1ncn2c1CN(C)C(=O)c1cc(F)ccc1-2
[2]
  Potency: inactive
[4]
  Potency: inactive

## CN1CCN2c3ccccc3Cc3ccccc3C2C1 (centres undefined)
[3]
  Potency: inactive

## O=C(c1ccc(OCCN2CCCCC2)cc1)c1c(-c2ccc(O)cc2)sc2cc(O)ccc12
[19]
  Potency: 15.8 µM (active)

## CCOC(=O)Nc1ccc(NCc2ccc(F)cc2)nc1N
[20]
  Potency: inactive

## Cc1ccc(C(=O)Nc2ccc(S(=O)(=O)O)c3cc(S(=O)(=O)O)cc(S(=O)(=O)O)c23)cc1NC(=O)c1cccc(NC(=O)Nc2cccc(C(=O)Nc3cc(C(=O)Nc4ccc(S(=O)(=O)O)c5cc(S(=O)(=O)O)cc(S(=O)(=O)O)c45)ccc3C)c2)c1
[20]
  Potency: 1.58 µM (active)
